# NOMO-1 viab – STK33 inhibitor candidate reducing NOMO-1 cell viability | NOMO-1 AML viability, CellTiter-Glo luminescence, 72 h | inhibition, % (no concentration beside the values) | hit rate 7.5% among 37,000; in the data active = inhibition above about 80%
# PD-1 reverse act – activators reversing PD-1 mediated T-cell inhibition. primary human CD4 T cells, PD-L1 beads, CellTiter-Glo 96 h. activation, % (no concentration beside the values). 29,000 tested, under 10 active. AID 2316; call rule not given here;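 note: 0% = median vehicle wells and 100% = positive control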
# STK33 kin inh – inhibitors of human STK33 kinase | hit rate 0.44% among 27,000 | AID 2322 | ADP-Glo luminescence, MBP substrate | inhibition, % at 12.5 µM; in the data active = inhibition above about 20%
# Target sequence (Q9BYT3 whole entry, looked up): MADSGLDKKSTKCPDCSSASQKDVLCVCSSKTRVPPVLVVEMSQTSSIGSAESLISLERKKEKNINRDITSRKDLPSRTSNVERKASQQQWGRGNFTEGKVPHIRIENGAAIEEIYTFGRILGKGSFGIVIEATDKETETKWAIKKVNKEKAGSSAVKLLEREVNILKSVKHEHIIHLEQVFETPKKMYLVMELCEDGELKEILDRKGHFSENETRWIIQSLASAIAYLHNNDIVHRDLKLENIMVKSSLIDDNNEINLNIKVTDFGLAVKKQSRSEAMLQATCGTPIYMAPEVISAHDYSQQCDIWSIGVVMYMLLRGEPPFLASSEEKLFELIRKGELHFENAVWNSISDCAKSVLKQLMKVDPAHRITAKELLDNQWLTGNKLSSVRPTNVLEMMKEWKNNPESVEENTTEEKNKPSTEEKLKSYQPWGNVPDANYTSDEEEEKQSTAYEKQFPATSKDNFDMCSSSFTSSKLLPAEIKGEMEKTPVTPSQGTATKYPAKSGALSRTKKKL
# * = called active by the depositor; ? = inconclusive; / = no result shown. Only a selection was taken, and hits are over-represented in it overall.
SMILES,NOMO-1 viab,PD-1 reverse act,STK33 kin inh
Cn1c2ccccc2c2c3c(c4c5ccccc5n(CCC#N)c4c21)CNC3=O,140.5*,-12.7,109.2*
C[C@H]1CN([C@@H](C)CO)C(=O)c2cccc(NC(=O)C3CC3)c2O[C@H]1CN(C)Cc1ccc(Cl)c(Cl)c1,-1.7,-1.4,/
C[C@H]1CN([C@@H](C)CO)C(=O)c2cccc(NC(=O)CCCCCC(=O)Nc3ccccc3N)c2O[C@H]1CN(C)Cc1ccc(Cl)c(Cl)c1,119.9*,-0.3,/
Oc1ccc2c(c1O)OCC1c3cc4c(cc3OC21)OCO4 (stereo unspecified),105.2*,-2.9,1.2
C[C@H](CO)N1C[C@H](C)[C@@H](CN(C)Cc2ccc(Oc3ccccc3)cc2)Oc2c(NC(=O)Nc3ccc(F)cc3)cccc2C1=O,99.0*,-1.4,/
COc1ccc(S(=O)(=O)N(C)CC(=O)Nc2ccc3c(c2)OCCO3)cc1C,3.9,/,1.9
Cc1c(Cl)cccc1NC(=O)CSc1nnc(-c2cccc(Cl)c2)n1C,2.8,0.8,-6.0
Cc1ccc(S(=O)(=O)Nc2ccc3c(c2)CC(=O)N([C@@H](C)CO)C[C@H](C)[C@@H](CN(C)CC2CCCCC2)O3)cc1,?,-2.0,1.9
COc1cc(O)c(Cc2ccccc2O)c(O)c1C(=O)CCc1ccccc1,113.6*,-0.2,-4.6
C[C@@H]1CN([C@H](C)CO)C(=O)c2cc(NC(=O)Cc3cn(C)c4ccccc34)ccc2O[C@@H]1CN(C)Cc1ccc(-c2ccccc2)cc1,112.3*,/,/
C[C@@H]1CN([C@H](C)CO)C(=O)c2cc(NS(=O)(=O)c3ccccc3)ccc2O[C@@H]1CN(C)Cc1ccc(C(=O)Nc2ccccc2N)cc1,108.5*,-1.2,/
C[C@H](CO)N1C[C@H](C)[C@@H](CN(C)Cc2ccc(-c3ccccc3)cc2)Oc2ccc(NS(=O)(=O)c3ccccc3)cc2C1=O,18.6,2.4,1.2
Cc1c(NC(=O)CN(c2ccccc2F)S(C)(=O)=O)cccc1[N+](=O)[O-],37.3,-1.1,4.3
C[C@H]1CN([C@@H](C)CO)C(=O)c2cc(NS(=O)(=O)c3ccc(F)cc3)ccc2O[C@@H]1CN(C)Cc1ccc2c(c1)OCO2,15.7,-3.2,-2.6
C[C@@H]1CCCCO[C@H](CN(C)CC2CCCCC2)[C@@H](C)CN([C@H](C)CO)C(=O)c2cc(NS(=O)(=O)c3ccc(Cl)cc3)ccc2O1,?,-6.3,-1.4
Cc1cc(O)c2c(c1)C(=O)C13C(C2=O)C(=O)C2C(O)C1C1C(O)C3C(=O)C3C(=O)c4c(O)cc(C)cc4C(=O)C321 (stereo unspecified),109.7*,-1.1,-1.1
CCC1(C)Cc2c(sc3nnn(CC(=O)N(c4ccccc4)c4ccccc4)c(=O)c23)CO1 (stereo unspecified),45.6,/,0.1
C[C@H]1CN([C@@H](C)CO)C(=O)Cc2cc(NC(=O)Nc3ccc4c(c3)OCO4)ccc2O[C@H]1CN(C)Cc1ccc(C(F)(F)F)cc1,78.2,/,2.2
C[C@@H]1CN([C@H](C)CO)C(=O)Cc2cc(NC(=O)CCCCCC(=O)Nc3ccccc3N)ccc2O[C@@H]1CN(C)Cc1ccc(C(F)(F)F)cc1,140.6*,-0.9,/
C[C@H](CO)N1C[C@H](C)[C@H](CN(C)Cc2ccc(C(F)(F)F)cc2)Oc2c(NC(=O)CCCCCC(=O)Nc3ccccc3N)cccc2C1=O,114.6*,-0.1,/
CCn1c(SCC(=O)c2ccc(OC)cc2)nnc1-c1ccccc1Cl,24.5,/,0.0
C/C=C/C=C/C(=O)O[C@@H]1C=C(CO)[C@](O)(CO)[C@@]2(C)CCCC(C)(C)[C@H]12,62.8,2.8,-2.4
C[C@@H]1CN([C@H](C)CO)C(=O)c2cccc(NC(=O)CCCCCC(=O)Nc3ccccc3N)c2O[C@@H]1CN(C)Cc1ccc(Cl)c(Cl)c1,134.2*,0.4,/
Cc1cc(OCC(=O)Nc2cccc(C(=O)O)c2)cc(C)c1Cl,-11.6,1.2,-3.2
Cc1ccc(S(=O)(=O)Nc2ccc3c(c2)C(=O)N([C@H](C)CO)C[C@H](C)[C@@H](CN(C)Cc2ccc4c(c2)OCO4)OCCCC[C@@H](C)O3)cc1,46.1,/,-5.1
SMILES,NOMO-1 viab,PD-1 reverse act,STK33 kin inh
Cc1ccccc1C(=O)N1N=C(c2ccc(Br)cc2)CC1c1nc2ccccc2[nH]1 (stereo unspecified),56.4,-0.7,/
CCCCC(=O)N1c2ccccc2C(Nc2ccccc2)CC1C (stereo unspecified),56.7,0.0,/
CC(C)n1cnc2c(NCc3ccccc3)nc(NCCO)nc21,38.3,3.1,35.4*
C[C@H](CO)N1C[C@H](C)[C@H](CN(C)S(=O)(=O)c2ccc(Cl)cc2)Oc2c(NC(=O)c3ccc(-c4nccs4)cc3)cccc2C1=O,84.0*,-1.4,/
CC(C(=O)N1CCN(C)CC1)N(c1ccc(Oc2ccccc2)cc1)S(C)(=O)=O (stereo unspecified),31.3,/,1.9
C[C@@H]1CN([C@@H](C)CO)C(=O)c2cccc(NC(=O)Nc3ccccc3)c2O[C@H]1CN(C)C(=O)Nc1ccc(C(F)(F)F)cc1,43.8,-2.0,/

# Compound activity: PubChem, Broad Institute
